From PubChem
GPR151 activ – activates the human receptor GPR151. activation, % at 11.2 µM. 650,000 tested, 1% active. AID 1508602. PathHunter beta-arrestin GPR151 cells, luminescence; in the data active means activation above about 4.9%;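 further: 0% = median of compound wells and 100% = cells with positive control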
FBW7 act – activators of human E3 ligase FBW7. 650,000 tested, 0.13% active. AlphaScreen FBW7–phospho-cyclin E peptide binding, activator screen. normalized activity (activation), % at 26.1 µM. AID 1259310. Q969H0; in the data active means normalized activity above about 1.9%;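 further: purified mutant Fbw7 with reduced substrate affinity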
Target sequence (Q969H0 whole entry, looked up): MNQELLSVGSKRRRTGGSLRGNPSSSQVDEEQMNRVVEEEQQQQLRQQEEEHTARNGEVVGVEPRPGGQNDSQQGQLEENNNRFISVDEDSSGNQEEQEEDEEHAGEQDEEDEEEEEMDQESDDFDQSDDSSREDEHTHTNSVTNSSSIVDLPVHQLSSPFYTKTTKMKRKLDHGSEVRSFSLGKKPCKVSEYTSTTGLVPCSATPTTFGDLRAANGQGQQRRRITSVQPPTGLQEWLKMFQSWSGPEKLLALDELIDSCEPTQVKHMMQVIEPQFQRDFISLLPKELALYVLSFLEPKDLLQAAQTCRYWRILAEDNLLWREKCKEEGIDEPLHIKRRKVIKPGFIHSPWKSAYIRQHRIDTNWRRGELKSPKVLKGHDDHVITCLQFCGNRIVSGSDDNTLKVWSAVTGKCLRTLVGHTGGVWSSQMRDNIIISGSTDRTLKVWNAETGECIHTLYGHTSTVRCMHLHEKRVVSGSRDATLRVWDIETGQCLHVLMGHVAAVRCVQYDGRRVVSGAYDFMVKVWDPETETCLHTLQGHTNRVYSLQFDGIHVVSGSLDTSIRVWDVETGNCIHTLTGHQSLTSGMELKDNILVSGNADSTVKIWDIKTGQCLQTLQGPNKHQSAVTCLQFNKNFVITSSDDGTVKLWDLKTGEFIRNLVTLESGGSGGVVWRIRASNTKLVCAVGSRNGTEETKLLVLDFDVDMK
MITF primary – human MITF inhibition, primary screen; AlphaScreen MITF homodimerization, bead proximity signal; inhibition, % at 2.6 µM; 650,000 tested, 0.91% active; in the data active means inhibition above about 50%;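 further: 0% = vehicle wells with protein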
TEAD-YAP block – TEAD-YAP interaction inhibition; HEK-TIYL cells, TEAD-Gal4/YAP UAS-luciferase luminescence; inhibition, % at 9.12 µM; 640,000 tested, 1.4% active; AID 1259422; in the data active means inhibition above about 32%;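 further: 0% = median of test compound wells and 100% = reference inhibitor wells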
* hit, by the source's call. Hits are enriched below; roughly 3.4% of the tested compounds scored in any of these assays.

SMILES	GPR151 activ	FBW7 act	MITF primary	TEAD-YAP block
O=C(Nc1ccc(Cl)c(-c2nc3ccccc3o2)c1)c1ccccc1F	-1	0	6	15
CCc1nnc(NC(=O)c2cccnc2)s1	0	0	7	-5
O=C1NC(=Nc2ccc(O)cc2)S/C1=C\c1cccc(O)c1	1	0	7	57*
COc1ccc(C2CC(=O)C3=C(C2)Nc2ccccc2NC3c2coc3ccc(C)cc3c2=O)cc1 (stereo not drawn)	-1	0	3	-4
CC(C)N(Cc1ccccc1)C(=O)c1ccco1	0	0	1	4
Cc1cccc(NC(=O)c2c(Cl)nc(Cl)c(Cl)c2Cl)c1C	2	1	11	36*
CC(C)(C)C1CCc2c(sc3nc(Cc4ccccc4)[nH]c(=O)c23)C1 (stereo not drawn)	0	0	4	-1
Nc1nonc1-c1nc2ccccc2n1CC(=O)Nc1ccccc1C(F)(F)F	-1	0	3	34*
N[C@H](Cc1ccc(Cl)cc1)c1nc2ccc(-c3cn[nH]c3)cc2c(=O)[nH]1	-1	-1	11	94*
Cc1ccc(NC(=O)O/N=C\c2ccc(N(C)C)cc2)cc1	1	0	-21	34*
CN(C)CCNC(=O)c1ccc2c(c1)CC(c1nc3ncc(-c4ccnc(N)n4)cc3[nH]1)CO2 (stereo not drawn)	1	2	72*	-48
NC1=NC(=O)/C(=C\c2ccc(-c3cccc([N+](=O)[O-])c3)o2)S1	-2	0	12	-12
CCOc1cccc(/C=N/NC(=O)c2cc(-c3cccc([N+](=O)[O-])c3)n[nH]2)c1O	0	0	41	60*
Cc1cc(NC(=O)CSc2nc3ccccc3c(=O)n2C2CCCC2)no1	2	0	6	50*
O=C(Nc1ccc(Cl)cc1)c1cc(S(=O)(=O)NCCC2=CCCCC2)ccc1F	1	0	9	27
Cc1cc(-c2cccc3cnc(Nc4ccc(-n5cnc(C)n5)cc4)nc23)ccn1	1	1	6	62*
O=C(NCCCN1CCN(c2ccccc2)CC1)c1ccccc1	3	0	6	-3
CC(C)N1CCC(N2CCN(Cc3ccc(C#CC(C)(C)O)s3)CC2CCO)CC1 (stereo not drawn)	0	0	6	8
O=C1c2cccc3cccc(c23)C(=O)N1CCN1CCCCC1	0	0	7	68*
Cn1c(=O)oc2cc(S(=O)(=O)N3CCc4ccccc43)ccc21	0	0	9	50*
Cc1ccc2ncnc(NC3CCCCC3)c2c1	-1	0	32	37*
O=C(NCc1ccncc1)c1ccc(OC2CCN(C3CCSCC3)CC2)cc1	0	0	5	0
CCCCOC(=O)CSc1nnc(-c2ccc(N(C)C)cc2)o1	2	0	-11	41*
Nc1ccc(-c2nc3ccc(O)cc3[nH]2)cc1	-5	0	-9	77*
Oc1c(C(c2ccccn2)N2CCCC2)ccc2cccnc12 (stereo not drawn)	2	0	107*	67*
SMILES	GPR151 activ	FBW7 act	MITF primary	TEAD-YAP block
O=C(CSc1cn(CCNC(=O)c2ccc(F)cc2)c2ccccc12)NCC1CCCO1 (stereo not drawn)	-1	0	6	10
CCOc1cc(CN2CCN(Cc3ccco3)CC2)ccc1OC	1	0	45	-12
CC1CCCCN1c1ncnc(N)c1[N+](=O)[O-] (stereo not drawn)	-1	0	-3	42*
Cc1cc(NC(=O)COC(=O)c2ccc(OCc3ccccc3)cc2)no1	0	0	1	1
COc1cccc(/C=N/NC(=O)c2cncc(Br)c2)c1O	-5	0	90*	80*
CCN(CC)CCN1C(=O)C(O)=C(C(=O)/C=C/c2ccccc2)C1c1cccc([N+](=O)[O-])c1 (stereo not drawn)	0	0	11	4
CC(=O)Nc1nc2c(s1)C(=O)CCC2	3	0	-3	5
COc1ccc(CN2CCC(C(=O)NCCc3ccccc3)CC2)cc1	1	0	36	0
N#Cc1ccsc1NC(=O)c1cccc(Cl)c1Cl	-2	0	-1	5
N#Cc1cc(-c2ccnc(Nc3ccc(N4CCNCC4)cc3)n2)cc(N2CCOCC2)c1	0	-1	-3	32*
CC1(Cc2cccc(C#N)c2)C(=O)Nc2ccc(-c3cccnc3)cc21 (stereo not drawn)	1	0	25	45*
COc1cc(C=O)ccc1OCC(=O)c1ccccc1	-8	0	1	60*
CCOC(=O)c1sc2nc(SCc3cc(F)ccc3F)n(Cc3cccs3)c(=O)c2c1C	0	0	-13	4
C/C(=N\Nc1ccccc1)c1nonc1C	0	0	-1	1
CCOCCn1c(=O)c2c(nc3n(-c4ccccc4)c(C)cn23)n(C)c1=O	2	0	9	5
C=C(C)CNC(=S)Nc1ccccn1	0	0	-5	9
Cc1cc(C(=O)CO/N=C/c2ccco2)c(C)n1Cc1ccco1	4	0	-5	53*
CCCn1c(N)c(C(=O)CSc2nc(N)cc(=O)[nH]2)c(=O)n(C)c1=O	-1	0	-11	1
CCc1ccc2c(c1)[C@H]1OCC[C@H]1[C@@H](c1cccs1)N2	1	0	17	47*
COc1ccc(C(=O)C2CCCN(C(=O)Cn3cnc4ccccc43)C2)c(C)c1 (stereo not drawn)	0	0	-3	-9
O=C(N/N=C/c1ccc(O)cc1O)c1nn(Cc2ccccc2)c(=O)c2ccccc12	-2	-1	25	64*
CCOc1cc(C(=O)NC(C)(C)C)cc(OCC)c1OCC	4	0	-1	0
Oc1ccccc1-c1nc2cnccn2c1NCc1ccc2c(c1)OCO2	0	0	-1	57*
CCN(CC)S(=O)(=O)c1cc([N+](=O)[O-])ccc1N/N=C/c1ccccc1C	1	0	14	4
